# The campaign covered roughly 1,300 compounds. About 140 (11%) were called active. The rule behind the calls is not given here. A selection follows. Results with a measured potency or affinity are listed apart.
# Molecular target: Prostaglandin E2 receptor EP2 subtype (Homo sapiens) (UniProt P43116)
# Assay: compounds shifting PGE2 potency at EP2 – cell-based, human EP2, PGE2 EC50 shift, dose response (AID 1421)
# Conditions: EP2-expressing cells, PGE2 EC50 shift by compound; at 20 µM
# Chain of Prostaglandin E2 receptor EP2 subtype (Homo sapiens) (P43116 whole entry, looked up): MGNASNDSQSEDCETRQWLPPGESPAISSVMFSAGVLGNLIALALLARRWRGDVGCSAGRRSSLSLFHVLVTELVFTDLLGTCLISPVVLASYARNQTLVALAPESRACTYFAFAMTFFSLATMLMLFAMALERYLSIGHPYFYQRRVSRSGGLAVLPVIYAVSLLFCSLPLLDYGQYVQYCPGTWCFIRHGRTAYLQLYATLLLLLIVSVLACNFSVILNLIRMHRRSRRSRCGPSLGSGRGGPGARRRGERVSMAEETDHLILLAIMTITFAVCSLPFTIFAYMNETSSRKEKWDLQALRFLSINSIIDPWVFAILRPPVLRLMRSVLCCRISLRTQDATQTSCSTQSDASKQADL
row,Structure (SMILES),PGE2 EC50 with compound
1,Cc1ccc(S(=O)(=O)Nc2ccc(Cl)cc2C(=O)c2ccc(F)cc2)cc1,1 nM (inactive)
2,O=C(/C(=C/O)N=Nc1ccccc1)c1ccc(Cl)cc1,7.05 nM (inactive)
3,Cc1ccc(S(=O)(=O)NCC(=O)N(c2ccccc2)C(C(=O)NCc2ccccc2)c2ccco2)cc1 (stereo unspecified),0.62 nM (inactive)
4,O=C(c1ccco1)N(CCC(c1ccccc1)c1ccco1)Cc1ccc(F)cc1 (stereo unspecified),0.84 nM (inactive)
5,N#CCCSc1ncnc2c1oc1ccccc12,2.48 nM (inactive)
6,CCOC(=O)CC(=O)CSc1ncnc2c1oc1ccccc12,2.96 nM (inactive)
7,Cc1cc(=O)oc(C)c1C(=O)OC(C(=O)c1ccccc1)c1ccccc1 (stereo unspecified),0.26 nM (inactive)
8,Cc1noc(C)c1COC(=O)C(c1ccccc1)c1ccccc1,0.31 nM (inactive)
9,COc1ccc2cc(CN(Cc3ccco3)C(c3nnnn3C3CCCCC3)C(C)C)c(=O)[nH]c2c1 (stereo unspecified),0.82 nM (inactive)
10,COc1ccc2cc3c(N)nn(C(=O)C4CCC(C(C)(C)C)CC4)c3nc2c1 (stereo unspecified),0.34 nM (inactive)
11,CCc1nnc2n1N=C(c1ccc(-c3cc(Cl)ccc3Cl)o1)CS2,0.42 nM (inactive)
12,CCOC(=O)c1c(C=O)c(C)n(Cc2ccccc2Cl)c1C,0.46 nM (inactive)
13,CCOC(=O)c1c(C=O)c(C)n(Cc2ccc(C)cc2)c1C,0.36 nM (inactive)
14,Cc1cccc(NC(=O)CSc2ncnc3c2oc2ccccc23)c1,8.27 nM (inactive)
15,Cc1nc(SCCC(=O)O)c2ccccc2n1,15.1 nM (inactive)
16,COc1cc(/C=C/c2ccc3cccc([N+](=O)[O-])c3n2)ccc1OCC(=O)O,4.66 nM (inactive)
17,COC(=O)C1C(c2ccccc2)C(C(=O)OCc2ccco2)C1c1ccccc1 (stereo unspecified),0.38 nM (inactive)
18,Fc1ccc(Sc2nc(-c3ccccc3)nnc2C(F)(F)F)cc1,1.16 nM (inactive)
19,CSc1nc(Oc2ccc(F)cc2)c2ccccc2n1,0.42 nM (inactive)
20,Cc1ccc(S(=O)(=O)c2c(C)cc(C)nc2N2CCCCC2)cc1,0.31 nM (inactive)
21,CC1=C/C(=C(/c2ccc(O)c(C)c2)c2ccccc2C(=O)O)C=CC1=O,0.75 nM (inactive)
22,CCOC(=O)c1c(CC(C)C)csc1N,0.39 nM (inactive)
23,Cc1cc(Br)c2nc3c(c(C(=O)O)c2c1)CCCCC3,11.9 nM (inactive)
24,CS(=O)(=O)N(Cc1ccccc1)c1ccccc1C(=O)Nc1ccccc1C(=O)NCc1ccco1,56.6 nM (inactive)

row,Structure (SMILES),PGE2 EC50 with compound
1,O=C(N/N=C/c1ccc[nH]1)c1ccccc1OCc1ccccc1Cl,0.27 nM (inactive)
2,O=C(O)NCc1ccccc1 (tested in a mixture with another compound),0.49 nM (inactive)
3,CCOc1ccccc1C(=O)Nc1ccccc1-c1ccccc1,0.2 nM (inactive)
4,CCc1cc2cc(C)cc(C)c2nc1SCC(=O)N1CCCC1,0.43 nM (inactive)
5,CCOC(=O)Cn1c(=S)[nH]c2c(oc3ccc(Cl)cc32)c1=O,6.72 nM (inactive)
6,CCOc1ccc(OCC)c(NC(=O)CN2CCN(c3ccc(C)cc3C)CC2)c1,0.77 nM (inactive)
7,C=CCCC1(C)C(=O)N(c2ccccc2)c2ccccc21 (stereo unspecified),0.41 nM (inactive)
8,CC1Cc2ccccc2N1CC(=O)NC(c1ccccc1)c1ccccc1 (stereo unspecified),0.52 nM (inactive)
9,Cc1cc(C)n(CCOc2ccc(Cl)cc2Cl)n1,0.34 nM (inactive)
10,CCOc1cccc(CNc2ccc(O)cc2)c1OCc1ccc(Cl)cc1,0.78 nM (inactive)
11,COC(=O)c1ccccc1NC(=O)C(C)Oc1ccccc1 (stereo unspecified),0.81 nM (inactive)
12,c1ccc(Cc2nc3ccccc3n2Cc2ccccc2)cc1,0.31 nM (inactive)
13,Cc1cccc(OCc2n[nH]c(=S)n2Cc2ccccc2)c1,0.47 nM (inactive)
14,COCCn1c(SCC(=O)NCCc2ccccc2)nnc1-c1ccco1,0.68 nM (inactive)
15,COc1ccc(C(=O)O)cc1NC(=S)NC(=O)c1ccc(-c2ccc(Cl)cc2)o1,462 nM (inactive)
16,CC(C)n1c2ccccc2c2nnc(SCC(=O)Nc3ccccc3C(=O)O)nc21,1.63 nM (inactive)
17,Cc1cc(C)n(-c2cc(-c3ccccc3)nc(C)n2)n1,0.22 nM (inactive)
18,COc1ccc(C(=O)Nc2cc(C)nn2-c2nc3ccccc3[nH]2)c(OC)c1,0.24 nM (inactive)
19,Cc1oc(-c2ccccc2)cc1C(=O)Nc1cccc(/C=C\C(=O)O)c1,inactive
20,c1cncc(-c2nc(N3CCOCC3)c3c4c(sc3n2)CCC4)c1,0.72 nM (inactive)
21,Cc1ccc(C2CC(c3cccs3)=NN2C(=O)c2ccc(Br)o2)cc1 (stereo unspecified),0.31 nM (inactive)
22,Cc1ccccc1NC(=S)N(Cc1ccco1)C(C)c1cccs1 (stereo unspecified),0.4 nM (inactive)
23,Cc1ccc(Cl)cc1NC(=S)N(Cc1ccco1)C(C)c1cccs1 (stereo unspecified),0.26 nM (inactive)
24,O=C(NCc1ccco1)c1ccc(=O)[nH]n1,0.48 nM (inactive)

row,Structure (SMILES),PGE2 EC50 with compound
1,C/C(CCc1oc2ccccc2c1-c1ccc(C)o1)=N/O,0.47 nM (inactive)
2,Cc1ccc(-c2cc3nn(-c4ccccc4)c(N)c3c(=O)o2)cc1,1.29 nM (inactive)
3,Cc1ccc(N=Nc2c(N)[nH]n3c(=O)c4c(nc23)CCCC4)cc1,3.42 nM (inactive)
4,O=C(O)COc1ccc2occ(C(=O)c3ccccc3)c2c1,0.37 nM (inactive)
5,CCOc1nc(C)cc(C)c1S(=O)(=O)c1ccc(Cl)cc1,0.21 nM (inactive)
6,CC(/C=C1\SC(=S)N(C(C(=O)O)C(C)C)C1=O)=C\c1ccccc1 (stereo unspecified),1.95 nM (inactive)
7,COc1ccccc1CNC(=O)C1(c2ccc(Cl)cc2)CC1,0.43 nM (inactive)
8,CCC(=O)N1CCN(c2nc(-c3ccccc3)c3c(c2C#N)CCCC3)CC1,0.31 nM (inactive)
9,CCCCc1nc(N2CCOCC2)c(C#N)c2c1CCCC2,0.37 nM (inactive)
10,CCOc1ccc(OCC)c(NC(=O)CN2CCN(c3cc(C)ccc3C)CC2)c1,0.45 nM (inactive)
11,Cc1occc1-c1nnc(SCC(=O)Nc2ccccc2N2CCCCC2)n1C,1.17 nM (inactive)
12,O=C(Cc1c(F)cccc1Cl)Nc1ccccc1N1CCCCC1,0.53 nM (inactive)
13,O=C(CNCc1ccccc1Cl)Nc1ccccc1N1CCCCC1,0.81 nM (inactive)
14,CC(C)(C)N(Cc1ccccc1)C(=O)c1ccc(Br)o1,0.51 nM (inactive)
15,COC(=O)NC1(C(F)(F)F)C(=O)NC(C)=C1C(=O)OC (stereo unspecified),0.72 nM (inactive)
16,CCOC(=O)N1CCC(=C2c3ccc(Cl)cc3CCc3cccnc32)CC1,0.38 nM (inactive)
17,CCOC(=O)C1=C(C)N(C)C(C)=C(C(=O)OCC)C1c1ccccc1,0.51 nM (inactive)
18,CC1CCN(c2nc(-c3ccncc3)nc3ccccc23)CC1,0.52 nM (inactive)
19,Cc1nnc(SCC(=O)N2c3ccccc3C(C)(c3ccccc3)CC2(C)C)s1 (stereo unspecified),0.37 nM (inactive)
20,O=C(c1ccc(Cl)cc1)c1oc2ccccc2c1CS(=O)c1ccc(Cl)cc1 (stereo unspecified),0.25 nM (inactive)
21,O=C(COc1cccc2ccccc12)N1c2ccccc2CCc2ccccc21,0.35 nM (inactive)
22,Clc1ccc(Cl)c(-c2ccc(/C=N/c3ncn[nH]3)o2)c1,2.61 nM (inactive)
23,COc1ccccc1N(C(=O)NCc1ccccc1)C1=NCC(C)S1 (stereo unspecified),0.21 nM (inactive)
24,CCn1c2ccc(OC)cc2c2nc3ccccc3nc21,0.85 nM (inactive)

row,Structure (SMILES),PGE2 EC50 with compound
1,O=c1cc(N2CCCCC2)c(-c2ccccc2)nn1Cc1ccccc1Cl,0.4 nM (inactive)
2,CC1=CC2C(C(C)C)CCC(C)(O)C2CC1 (stereo unspecified),0.83 nM (inactive)
3,O=C(NCc1ccco1)C(c1cccs1)N(C(=O)Cc1cccs1)c1ccccc1 (stereo unspecified),0.44 nM (inactive)
4,c1ccc(-c2noc(-c3cccc4ccccc34)n2)cc1,0.52 nM (inactive)
5,COc1ccc(-c2noc(-c3ccccc3-c3ccccc3)n2)cc1OC,0.17 nM (inactive)
6,c1ccc(-c2noc(-c3ccccc3-c3ccccc3)n2)cc1,0.5 nM (inactive)
7,COc1cc(-c2noc(-c3cccc(Cl)c3)n2)cc(OC)c1OC,0.47 nM (inactive)
8,COc1ccc(CCN(Cc2nc(-c3ccccc3)no2)Cc2nc(-c3ccccc3)no2)cc1OC,0.49 nM (inactive)
9,Cc1ccc(-c2csc3ncnc(N4CCc5ccccc5C4)c23)cc1,0.42 nM (inactive)
10,Cc1ccc(-c2nn3c(C)nnc3s2)cc1NCc1c(F)cccc1Cl,0.97 nM (inactive)
11,CC(C)Sc1nc2sc3c(c2c2nnc(SCC(=O)NCc4ccco4)n12)CCCC3,0.83 nM (inactive)
12,Cc1sc2ncnc(Sc3ccccc3C(=O)O)c2c1C,3.01 nM (inactive)
13,COc1cccc(-c2nc(N3CC(C)CC(C)C3)c3ccccc3n2)c1O (stereo unspecified),0.13 nM (inactive)
14,CCSc1nc2c(c(=O)[nH]c(=O)n2C)n1Cc1ccc(Cl)cc1,0.83 nM (inactive)
15,CCOc1cccc(CNc2ccc(O)cc2)c1OCc1ccccc1Cl,0.8 nM (inactive)
16,C=CCOc1ccccc1CNc1cccc(F)c1,0.37 nM (inactive)
17,Cc1cc(SC(C)C(=O)O)nc2ccccc12 (stereo unspecified),1.16 nM (inactive)
18,O=C(CSc1ncnc2c1oc1ccccc12)Nc1ccccc1F,1.24 nM (inactive)
19,O=[N+]([O-])c1ccc(Cl)c2c1C1C=CCC1C(c1ccccn1)N2 (stereo unspecified),0.53 nM (inactive)
20,CC(=O)N(c1cccc(Br)c1)C1C=CS(=O)(=O)C1 (stereo unspecified),0.92 nM (inactive)
21,Cc1nnc(SCC(=O)NC2CCCCC2)n1C1CCCCC1,0.89 nM (inactive)
22,CC(NC(c1ccccc1)c1ccccc1)C(=O)N1CCCc2ccccc21 (stereo unspecified),0.36 nM (inactive)
23,Cc1ccc(C(=O)O)cc1NC(=S)NC(=O)c1ccc(-c2ccccc2)cc1,1.3 nM (inactive)
24,O=C(COc1ccccc1)Nc1cc(C(F)(F)F)ccc1N1CCCC1,0.31 nM (inactive)
